Data: PubChem BioAssay
Active and inactive are the calls of the source.

Experiments:
Albumin (Bos taurus) = Albumin (Bos taurus) (UniProt P02769); assay: bovine serum albumin binders on microarray, profiling panel, artefact control for SMM control protein annotation, biochemical, small-molecule microarray, Alexa647 label, 635/667 nm fluorescence (AID 1118); details: BSA-A647 binding, fluorescence 635 nm, higher = more signal;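 note: score merges 667 nm emission intensity and signal-to-noise per printed compound spot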
Sequence of Albumin (Bos taurus) (P02769 whole entry, looked up): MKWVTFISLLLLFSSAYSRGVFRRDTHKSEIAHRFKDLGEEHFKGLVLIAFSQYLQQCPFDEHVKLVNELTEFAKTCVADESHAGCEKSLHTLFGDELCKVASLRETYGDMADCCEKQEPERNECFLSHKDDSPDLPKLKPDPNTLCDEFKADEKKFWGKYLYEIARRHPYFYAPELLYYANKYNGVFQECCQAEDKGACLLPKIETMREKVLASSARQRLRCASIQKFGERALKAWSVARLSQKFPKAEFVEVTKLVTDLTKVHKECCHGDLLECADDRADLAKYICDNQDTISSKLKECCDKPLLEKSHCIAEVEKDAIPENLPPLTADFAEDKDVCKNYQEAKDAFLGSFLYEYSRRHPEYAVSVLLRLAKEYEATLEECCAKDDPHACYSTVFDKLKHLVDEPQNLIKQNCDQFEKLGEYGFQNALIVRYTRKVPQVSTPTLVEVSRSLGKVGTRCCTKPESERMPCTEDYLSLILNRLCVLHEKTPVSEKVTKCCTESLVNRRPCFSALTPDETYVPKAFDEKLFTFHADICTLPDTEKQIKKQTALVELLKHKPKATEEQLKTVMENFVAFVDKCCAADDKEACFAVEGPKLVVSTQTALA

[1] = small-molecule microarray binders of probe aXIP, primary screen, biochemical, NeuroSMM set, 635/667 nm fluorescence (AID 1119); details: higher = more signal, called active from +8 up or from −8 down;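 note: probe is the protein aXip251-270 applied at 1 µg/mL to compound-printed slides; binding of probe to printed compounds measured as 667 nm fluorescence plus signal to noise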
[2] = small-molecule binders of probe aNOTCH3, primary screen, biochemical, small-molecule microarray, 635/667 nm fluorescence (AID 1120); details: higher = more signal;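 note: probe is a biotin-tagged antibody raised against NOTCH3 rather than NOTCH3 protein; score merges spot fluorescence near 667 nm with spot signal to noise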
[3] = small-molecule binders of probe aNOTCH2, primary screen, biochemical, small-molecule microarray, 635/667 nm fluorescence (AID 1121); details: higher = more signal;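 note: score merges feature fluorescence read at 667 nm with its signal to noise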
[4] = target: Carbonic anhydrase 2 (Homo sapiens) (UniProt P00918); assay: CAII small-molecule binders, profiling panel, biochemical, small-molecule microarray, Alexa647-labelled CAII (AID 1122); details: CAII-A647 binding fluorescence, higher = more signal
[5] = COS7 lysate on small-molecule microarray, probe aHis, 635 nm (AID 1123); details: COS7 cell lysate, fluorescence, higher = more signal;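 note: z-score combines 667nm fluorescence intensity with signal-to-noise per printed compound spot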
[6] = compound binding in COS7 lysate, probe aLAP1, primary screen, cell lysate, small-molecule microarray (AID 1124); details: probe aLAP1, fluorescence, higher = more signal;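 note: lysate comes from COS7 cells expressing LAP1 and is applied at 0.3 µg/mL; score merges spot fluorescence near 667 nm with signal-to-noise over triplicate slides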
Sam68 (KHDRBS1) = assay: Sam68 small-molecule binders, primary screen, biochemical, small-molecule microarray, 635 nm fluorescence (AID 1125); details: small-molecule microarray binding, higher = more signal;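 note: score merges 667 nm channel intensity with signal to noise over triplicate slides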
[7] = tested on: Chordin-like protein 2 (CHRDL2); assay: CHRDL2 small-molecule binders, primary screen, biochemical, small-molecule microarray, 635 nm fluorescence (AID 1126); details: small-molecule microarray binding, fluorescence 635 nm; higher = more signal;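 note: printed compound slides probed with Chrdl2 protein at 4 µg/mL for 1 h at 4 C; score merges 667 nm emission intensity with signal to noise over three replicate slides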
[8] = target: Concanavalin-A (Canavalia ensiformis) (UniProt P02866); assay: ConA small-molecule binders, primary screen, artefact control for SMM control protein annotation, biochemical, small-molecule microarray, Alexa647 label, 635 nm (AID 1127); details: ConA-A647 binding fluorescence, higher = more signal;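 note: z combines 667 nm emission intensity with signal-to-noise across three replicate slides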
Sequence of Concanavalin-A (Canavalia ensiformis) (P02866 whole entry, looked up): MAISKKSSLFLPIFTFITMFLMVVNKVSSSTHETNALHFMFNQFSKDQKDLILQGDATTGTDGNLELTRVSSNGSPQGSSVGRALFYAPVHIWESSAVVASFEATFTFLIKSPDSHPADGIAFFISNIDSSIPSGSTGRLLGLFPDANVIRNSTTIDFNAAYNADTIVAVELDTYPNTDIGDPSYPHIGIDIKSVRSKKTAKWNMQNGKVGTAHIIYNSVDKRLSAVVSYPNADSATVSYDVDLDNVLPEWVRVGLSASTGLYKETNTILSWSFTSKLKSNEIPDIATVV

[9] = anti-His antibody binders, primary screen, artefact control for SMM control protein annotation, biochemical, small-molecule microarray, 635 nm fluorescence (AID 1128); details: anti-His Alexa647 antibody binding, higher = more signal;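 note: score merges feature fluorescence with signal-to-noise for each printed compound spot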
[10] = tested on: Human papillomavirus type 1a E7 protein (residues 1-88); assay: HPV1a E7 small-molecule binders, primary screen, biochemical, small-molecule microarray, residues 1-88, 635 nm (AID 1129); details: small-molecule microarray binding, fluorescence 635 nm; higher = more signal
[11] = target: Focal adhesion kinase 1 (Homo sapiens) (UniProt Q05397); assay: small-molecule microarray binders of FAK, primary screen, biochemical, 635/667 nm fluorescence, BSA, DTT (AID 1130); details: PTK2 binding, 635 nm fluorescence, higher = more signal;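 note: composite of spot emission at 667 nm and signal to noise over triplicate slides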
Sequence of Focal adhesion kinase 1 (Homo sapiens) (Q05397 whole entry, looked up): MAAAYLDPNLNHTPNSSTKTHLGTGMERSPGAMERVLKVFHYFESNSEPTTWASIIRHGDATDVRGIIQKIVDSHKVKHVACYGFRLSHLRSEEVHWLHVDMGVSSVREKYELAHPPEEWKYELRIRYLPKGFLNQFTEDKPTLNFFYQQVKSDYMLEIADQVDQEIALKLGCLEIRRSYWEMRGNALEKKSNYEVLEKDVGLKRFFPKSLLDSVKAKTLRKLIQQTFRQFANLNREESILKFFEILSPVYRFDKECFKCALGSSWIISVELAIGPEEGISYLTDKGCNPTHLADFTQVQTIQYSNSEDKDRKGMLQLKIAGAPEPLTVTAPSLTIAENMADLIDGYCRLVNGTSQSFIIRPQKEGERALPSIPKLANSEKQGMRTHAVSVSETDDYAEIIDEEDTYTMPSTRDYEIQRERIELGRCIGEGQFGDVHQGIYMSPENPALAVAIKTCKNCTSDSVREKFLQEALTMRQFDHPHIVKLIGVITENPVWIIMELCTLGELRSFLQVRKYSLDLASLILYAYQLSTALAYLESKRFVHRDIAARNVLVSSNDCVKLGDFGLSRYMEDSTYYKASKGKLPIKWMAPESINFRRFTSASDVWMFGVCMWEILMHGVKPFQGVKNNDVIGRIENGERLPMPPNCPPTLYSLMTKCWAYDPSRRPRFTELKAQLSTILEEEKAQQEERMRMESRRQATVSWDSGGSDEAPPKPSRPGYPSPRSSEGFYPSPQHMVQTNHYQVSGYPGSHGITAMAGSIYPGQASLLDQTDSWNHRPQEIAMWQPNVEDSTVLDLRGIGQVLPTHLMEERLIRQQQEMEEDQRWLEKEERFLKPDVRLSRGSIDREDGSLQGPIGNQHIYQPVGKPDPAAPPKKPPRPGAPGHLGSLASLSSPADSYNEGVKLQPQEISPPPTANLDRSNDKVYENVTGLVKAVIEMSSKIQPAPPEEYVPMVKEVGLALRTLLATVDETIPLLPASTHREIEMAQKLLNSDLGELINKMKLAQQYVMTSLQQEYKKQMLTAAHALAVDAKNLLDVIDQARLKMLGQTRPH

[12] = tested on: Fibrinogen (Alexa647-labelled); assay: fibrinogen binders on compound microarrays, profiling panel, artefact control for SMM control-protein annotation, biochemical, small-molecule microarray, 635/667 nm fluorescence (AID 1131); details: fibrinogen-A647 binding fluorescence, higher = more signal;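 note: z-score merges 667 nm fluorescence with per-spot signal-to-noise over triplicate slides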
[13] = target: Follistatin (Homo sapiens) (UniProt P19883); assay: follistatin binders on small-molecule microarrays, primary screen, biochemical, small-molecule microarray, 635/667 nm fluorescence (AID 1132); details: FST binding, 635 nm fluorescence, higher = more signal
Sequence of Follistatin (Homo sapiens) (P19883 whole entry, looked up): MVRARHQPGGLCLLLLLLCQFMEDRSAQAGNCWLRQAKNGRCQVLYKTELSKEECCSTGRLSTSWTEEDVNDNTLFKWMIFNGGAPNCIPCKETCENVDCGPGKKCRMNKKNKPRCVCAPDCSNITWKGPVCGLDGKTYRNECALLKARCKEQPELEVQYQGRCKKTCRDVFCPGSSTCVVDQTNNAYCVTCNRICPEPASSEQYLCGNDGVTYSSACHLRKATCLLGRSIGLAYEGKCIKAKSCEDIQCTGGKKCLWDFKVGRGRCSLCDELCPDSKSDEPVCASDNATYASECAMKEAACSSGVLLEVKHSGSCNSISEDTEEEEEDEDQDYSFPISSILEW

[14] = target: Fibroblast growth factor 2 (Homo sapiens) (UniProt P09038); assay: FGF2 binders on small-molecule microarrays, primary screen, biochemical, small-molecule microarray, 635/667 nm fluorescence (AID 1133); details: small-molecule microarray binding, FGF2, fluorescence 635/667; higher = more signal
Sequence of Fibroblast growth factor 2 (Homo sapiens) (P09038 whole entry, looked up): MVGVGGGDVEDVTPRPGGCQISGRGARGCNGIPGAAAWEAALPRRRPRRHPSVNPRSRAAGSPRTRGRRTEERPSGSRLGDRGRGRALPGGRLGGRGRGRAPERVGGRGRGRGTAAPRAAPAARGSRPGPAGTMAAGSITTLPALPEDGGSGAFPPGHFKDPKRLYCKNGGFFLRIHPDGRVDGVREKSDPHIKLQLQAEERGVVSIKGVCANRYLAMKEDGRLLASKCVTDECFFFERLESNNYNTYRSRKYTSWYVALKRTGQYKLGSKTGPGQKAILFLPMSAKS

[15] = mitochondrial membrane potential change in A549 cells, profiling panel, cell-based, JC-1 fluorescence, basal, 24 h, 100 nL (AID 1138); details: higher = more signal;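 note: A549 lung adenocarcinoma cells under basal conditions with no added stimulus; test concentration not given here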
Lefty1 = Lefty1 binders on small-molecule microarrays, primary screen, biochemical, small-molecule microarray, 635/667 nm fluorescence (AID 1139); details: small-molecule microarray binding, fluorescence 635/667; higher = more signal
[16] = tested on: wheat germ agglutinin (Triticum aestivum), Alexa647-labelled; assay: wheat germ agglutinin binders on compound microarrays, profiling panel, artefact control for SMM control-protein annotation, biochemical, small-molecule microarray, 635/667 nm fluorescence (AID 1140); details: WGA-A647 binding, 635 nm fluorescence, higher = more signal;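 note: score merges 667 nm feature emission with signal to noise over triplicate slides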
[17] = target: Luciferin 4-monooxygenase (Photinus pyralis) (UniProt P08659); assay: firefly luciferase enzyme inhibitors, primary screen, biochemical, luminescence, purified enzyme, 2006 set (AID 1141); details: SteadyGlo luminescence, 30 min, higher = more signal, called active from +8 up or from −8 down;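 note: cell-free assay with purified firefly luciferase at 100 ng per well in PBS; test concentration not given here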
Sequence of Luciferin 4-monooxygenase (Photinus pyralis) (P08659 whole entry, looked up): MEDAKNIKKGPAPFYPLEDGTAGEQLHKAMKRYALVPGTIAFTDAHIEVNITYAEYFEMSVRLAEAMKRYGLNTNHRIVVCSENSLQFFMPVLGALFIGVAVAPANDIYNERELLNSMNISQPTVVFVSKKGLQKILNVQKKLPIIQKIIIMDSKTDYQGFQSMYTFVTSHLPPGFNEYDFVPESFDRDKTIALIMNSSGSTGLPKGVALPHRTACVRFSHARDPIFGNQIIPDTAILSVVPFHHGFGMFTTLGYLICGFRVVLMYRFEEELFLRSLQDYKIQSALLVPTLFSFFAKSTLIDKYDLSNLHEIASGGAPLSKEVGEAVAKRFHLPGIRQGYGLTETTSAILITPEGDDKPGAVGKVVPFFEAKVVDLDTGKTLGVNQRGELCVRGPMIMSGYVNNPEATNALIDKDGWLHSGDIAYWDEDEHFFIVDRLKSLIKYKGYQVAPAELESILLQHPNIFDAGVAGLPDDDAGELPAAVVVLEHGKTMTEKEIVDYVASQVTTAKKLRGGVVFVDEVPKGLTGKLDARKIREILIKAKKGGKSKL

Row | SMILES | composite z-score (Albumin (Bos taurus)) | composite Z-score [1] | composite z-score [2] | composite z-score [3] | composite z-score [4] | composite z-score [5] | composite z-score [6] | composite z-score (Sam68 (KHDRBS1)) | composite z-score [7] | composite z-score [8] | composite z-score [9] | composite z-score [10] | composite z-score [11] | composite z-score [12] | composite z-score [13] | composite z-score [14] | z-score [15] | composite z-score (Lefty1) | composite z-score [16] | z-score [17]
1 | CC(=O)OC[C@H]1O[C@H](CC=NOC(C)CN2CCCCc3nc(C)c(C)cc32)C=C[C@@H]1OC(C)=O (stereo not given in full) | 0.486 | -1.11 (inactive) | 0.678 | 0.0312 | 0.0236 | 0.511 | 0.333 | 1.31 | 1.33 | 0.902 | 0.544 | 0.819 | 0.0336 | 0.495 | 1.23 | 0.773 | -0.683 | 1.55 | 0.73 | 1.46 (inactive)
2 | CC(=O)OC[C@H]1O[C@H](CCON=C(C)CCN2CCCc3nc(C)c(C)cc32)C=C[C@@H]1OC(C)=O | 0.159 | -0.01 (inactive) | 0.121 | -0.0482 | 0.416 | 0.214 | 0.926 | 1.29 | 0.662 | 0.672 | 1.22 | 1.14 | 0.835 | 0.441 | 1.15 | 0.664 | -0.349 | 0.997 | 0.0722 | 0.591 (inactive)
3 | COC(=O)[C@H](C)NC(=O)CCC1CC(OC(=O)NCCc2ccc(F)cc2)CC2(CCCC(COC(=O)NCc3ccccc3)O2)O1 (stereo not given in full) | 0.431 | 0.0852 (inactive) | -0.0511 | -0.208 | 0.266 | 0.253 | -0.0955 | 1.31 | 0.774 | 0.619 | 0.36 | 0.775 | 0.0965 | 0.911 | 0.913 | 1.13 | 0.708 | 0.875 | 0.0915 | 0.835 (inactive)
4 | C[C@@H]1CC[C@H]2C(=O)N3[C@@H](CC[C@@H](C)[C@@H]3c3ccc(Br)cc3)C(=O)N2[C@H]1c1ccc(Br)cc1 | 0.213 | -0.119 (inactive) | 0.0462 | 0.224 | -0.161 | 0.246 | -0.0873 | 0.31 | 0.391 | 0.344 | 0.0399 | -0.0695 | -0.104 | 0.122 | 0.301 | 0.13 | 1.48 | 0.52 | -0.0219 | -0.199 (inactive)
5 | C=CCOCC1CN2[C@@H](CC[C@@H](C)[C@@H]2c2ccc(Br)cc2)C(=O)O1 (stereo not given in full) | -0.509 | 0.419 (inactive) | -0.0932 | -0.189 | -0.401 | -0.329 | 0.975 | -0.85 | 0.562 | -0.172 | 0.24 | -0.695 | -0.262 | -0.5 | 0.119 | 0.166 | 1.88 | 0.262 | -0.16 | -0.764 (inactive)
6 | CCN1C(=O)[C@H]2[C@H]3[C@H](O)[C@H](O)CC(=NO[C@@H]4O[C@H](COC(C)=O)[C@@H](OC(C)=O)[C@H](OC(C)=O)[C@H]4OC(C)=O)[C@@H]3CC[C@H]2C1=O | 0.646 | 0.581 (inactive) | 0.0479 | -0.044 | -0.0179 | 0.415 | 0.781 | 1.22 | 0.58 | -0.441 | -0.36 | 0.839 | 0.211 | 0.744 | 0.898 | 0.747 | -0.282 | 1.6 | 0.696 | 1.15 (inactive)
7 | C[C@@H]1CC[C@H]2C(=O)OC(CN3C(=O)c4ccccc4C3=O)CN2[C@H]1c1ccc(Br)cc1 (stereo not given in full) | 0.808 | 0.372 (inactive) | -0.0984 | 0.178 | 0.305 | 0.787 | 0.376 | 0.438 | 0.333 | 0.781 | 0.194 | 0.731 | 0.246 | 0.377 | -0.145 | -0.204 | 0.0226 | 0.117 | 0.681 | -0.796 (inactive)
8 | CC=CC1=C(CO)[C@H](O)[C@H]2O[C@H]2[C@@H]1O | -0.0712 | 0.0296 (inactive) | 0.213 | -0.141 | 0.17 | -0.394 | -0.599 | 0.269 | 0.753 | 0.0361 | 0.343 | 0.23 | -0.401 | -0.0599 | 0.937 | 0.45 | -0.537 | 0.911 | -0.0224 | -0.0811 (inactive)
9 | CCOC(=O)[C@H](Cc1ccccc1)NC(=O)CCC1CC(OC(=O)NCCc2ccc(F)cc2)CC2(CCCC(COC(=O)NCCOc3ccccc3)O2)O1 (stereo not given in full) | 0.595 | -0.275 (inactive) | 0.0833 | -0.0189 | 0.0403 | 0.585 | 0.283 | 1.29 | 0.508 | 0.909 | 0.569 | 1.18 | 0.237 | 0.855 | 0.557 | 1.24 | 0.678 | 1.29 | 0.362 | 0.46 (inactive)
10 | CCOC(=O)[C@H](Cc1ccccc1)NC(=O)CCC1CC(OC(=O)NCc2cccc3ccccc23)CC2(CCCC(COC(=O)NCCc3ccc(Cl)cc3)O2)O1 (stereo not given in full) | 0.278 | -0.413 (inactive) | -0.296 | -0.203 | 0.349 | 0.37 | -0.126 | 1.08 | 0.253 | 1.03 | 0.486 | 0.791 | 0.222 | 0.78 | 0.461 | 0.344 | -0.243 | 0.414 | 0.556 | 1.36 (inactive)
11 | O=C1C=C[C@@H](O)[C@@H]2[C@@H]3C(=O)N(C4CCCCC4)C(=O)[C@@H]3CC[C@@H]12 | 0.13 | -0.388 (inactive) | 0.0738 | -0.126 | 0.143 | 0.214 | 0.196 | 0.595 | 0.542 | 0.273 | 0.575 | 0.55 | 0.431 | 0.831 | 1.21 | 0.826 | 1.09 | 0.629 | 0.0297 | -0.611 (inactive)
